Source: PubChem BioAssay AID1159580 (chemical genetic matrix, 2015)
The whole screen tested about 5,500 compounds, of which about 2,000 (36%) were called active. Inconclusive results (about 18%) are left out. Rule as the data show it: active = normalized growth mostly below about 0.91 (no sharp cut-off); inconclusive = no clear call, values can overlap the other calls; inactive = mostly above about 0.92. This is one part of the list.

Assay: chemical genetic growth profiling, strain panel (AID 1159580);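 also: tested at 20 µM; growth read once vehicle control cultures reached saturation at 30 °C; 1 = growth at the plate median or of vehicle wells; lower values mean less growth of the strain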
Settings: growth OD

Measured: normalized growth

NC(=O)N1c2ccccc2CC(=O)c2ccccc21
inactive: S. cerevisiae deletion strains, locus YKL009W, strain mrt4, active compounds read low 1.01 | S. cerevisiae deletion strains, locus YKL068W, active compounds read low 0.994 | S. cerevisiae deletion strains, locus YKL085W, strain MDH1 (second series), active compounds read low 1.02 | S. cerevisiae deletion strains, locus YKL085W, strain MDH1, active compounds read low 1.02 | S. cerevisiae deletion strains, locus YKL160W, strain elf1, active compounds read low 1.05 | S. cerevisiae deletion strains, locus YKL190W, strain CNB1, active compounds read low 1 | S. cerevisiae deletion strains, locus YKR001C, strain vps1, active compounds read low 0.969 | S. cerevisiae deletion strains, locus YKR026C, strain gcn3, active compounds read low 0.972 | S. cerevisiae deletion strains, locus YKR091W, strain srl3, active compounds read low 0.989 | S. cerevisiae deletion strains, locus YLL001W, strain dnm1, active compounds read low 0.969 | S. cerevisiae deletion strains, locus YLL026W, active compounds read low 0.988 | S. cerevisiae deletion strains, locus YLL041C, strain sdh2, active compounds read low 0.982 | S. cerevisiae deletion strains, locus YLR027C, strain aat2, active compounds read low 0.999 | S. cerevisiae deletion strains, locus YLR039C, strain RIC1, active compounds read low 0.972 | S. cerevisiae deletion strains, locus YLR058C, strain SHM2, active compounds read low 0.988 | S. cerevisiae deletion strains, locus YLR102C, strain apc9, active compounds read low 0.979 | S. cerevisiae deletion strains, locus YLR113W, strain HOG1, active compounds read low 0.96 | S. cerevisiae deletion strains, locus YLR221C, strain rsa3, active compounds read low 0.962 | S. cerevisiae deletion strains, locus YLR258W, strain gsy2, active compounds read low 1.01 | S. cerevisiae deletion strains, locus YLR262C, strain YPT6 (second series), active compounds read low 1.01 | S. cerevisiae deletion strains, locus YLR262C, strain YPT6, active compounds read low 1.01 | S. cerevisiae deletion strains, locus YLR268W, strain sec22, active compounds read low 1 | S. cerevisiae deletion strains, locus YLR320W, strain mms22, active compounds read low 0.945 | S. cerevisiae deletion strains, locus YLR330W, strain CHS5, active compounds read low 0.989 | S. cerevisiae deletion strains, locus YLR342W, strain FKS1 (second series), active compounds read low 0.949 | S. cerevisiae deletion strains, locus YLR342W, strain FKS1, active compounds read low 0.998 | S. cerevisiae deletion strains, locus YLR357W, strain rsc2, active compounds read low 0.993 | S. cerevisiae deletion strains, locus YLR370C, strain arc18, active compounds read low 1 | S. cerevisiae deletion strains, locus YLR371W, strain rom2, active compounds read low 0.969 | S. cerevisiae deletion strains, locus YLR384C, strain iki3, active compounds read low 0.983 | S. cerevisiae deletion strains, locus YLR418C, strain cdc73, active compounds read low 1.01 | S. cerevisiae deletion strains, locus YML016C, strain PPZ1, active compounds read low 0.985 | S. cerevisiae deletion strains, locus YML032C, strain rad52, active compounds read low 0.96 | S. cerevisiae deletion strains, locus YML120C, strain ndi1, active compounds read low 0.949 | S. cerevisiae deletion strains, locus YML124C, strain tub3, active compounds read low 0.979 | S. cerevisiae deletion strains, locus YMR058W, strain fet3, active compounds read low 0.978 | S. cerevisiae deletion strains, locus YMR078C, strain ctf18, active compounds read low 0.973 | S. cerevisiae deletion strains, locus YMR125W, strain sto1, active compounds read low 0.971 | S. cerevisiae deletion strains, locus YMR129W, active compounds read low 0.992 | S. cerevisiae deletion strains, locus YMR205C, strain PFK2, active compounds read low 0.96 | S. cerevisiae deletion strains, locus YMR223W, strain ubp8, active compounds read low 0.962 | S. cerevisiae deletion strains, locus YMR231W, strain pep5, active compounds read low 0.971 | S. cerevisiae deletion strains, locus YMR263W, strain SAP30, active compounds read low 1.02 | S. cerevisiae deletion strains, locus YMR307W, strain GAS1, active compounds read low 0.881 | S. cerevisiae deletion strains, locus YNL067W, strain RPL9B, active compounds read low 1.02 | S. cerevisiae deletion strains, locus YNL071W, strain lat1, active compounds read low 0.979 | S. cerevisiae deletion strains, locus YNL128W, strain TEP1, active compounds read low 1.01 | S. cerevisiae deletion strains, locus YNL153C, strain GIM3, active compounds read low 1.02 | S. cerevisiae deletion strains, locus YNL183C, strain NPR1, active compounds read low 0.943 | S. cerevisiae deletion strains, locus YNL209W, strain ssb2, active compounds read low 0.988 | S. cerevisiae deletion strains, locus YNL233W, strain BNI4, active compounds read low 1 | S. cerevisiae deletion strains, locus YNL248C, strain rpa49, active compounds read low 0.997 | S. cerevisiae deletion strains, locus YNL250W, strain rad50, active compounds read low 0.99 | S. cerevisiae deletion strains, locus YNL271C, strain bni1, active compounds read low 0.974 | S. cerevisiae deletion strains, locus YNL298W, strain CLA4, active compounds read low 0.974 | S. cerevisiae deletion strains, locus YNL307C, strain MCK1, active compounds read low 0.96 | S. cerevisiae deletion strains, locus YNL322C, strain KRE1 (second series), active compounds read low 0.986 | S. cerevisiae deletion strains, locus YNL322C, strain KRE1, active compounds read low 0.998 | S. cerevisiae deletion strains, locus YNR049C, strain mso1, active compounds read low 0.991 | S. cerevisiae deletion strains, locus YNR052C, strain pop2, active compounds read low 0.962 | S. cerevisiae deletion strains, locus YOL006C, strain TOP1, active compounds read low 1.03 | S. cerevisiae deletion strains, locus YOL012C, strain htz1 0.873 | S. cerevisiae deletion strains, locus YOL147C, strain pex11, active compounds read low 0.991 | S. cerevisiae deletion strains, locus YOR001W, strain rrp6, active compounds read low 0.949 | S. cerevisiae deletion strains, locus YOR061W, strain CKA2, active compounds read low 0.994 | S. cerevisiae deletion strains, locus YOR069W, strain VPS5, active compounds read low 0.975 | S. cerevisiae deletion strains, locus YOR070C, strain gyp1, active compounds read low 1 | S. cerevisiae deletion strains, locus YOR080W, strain dia2, active compounds read low 1 | S. cerevisiae deletion strains, locus YOR083W, strain WHI5, active compounds read low 0.99 | S. cerevisiae deletion strains, locus YOR106W, strain vam3, active compounds read low 1.03 | S. cerevisiae deletion strains, locus YOR136W, strain idh2, active compounds read low 0.98 | S. cerevisiae deletion strains, locus YOR144C, strain elg1, active compounds read low 0.986 | S. cerevisiae deletion strains, locus YOR184W, strain ser1, active compounds read low 0.951 | S. cerevisiae deletion strains, locus YOR231W, strain MKK1, active compounds read low 0.999 | S. cerevisiae deletion strains, locus YOR265W, strain rbl2, active compounds read low 0.996 | S. cerevisiae deletion strains, locus YOR270C, strain vph1, active compounds read low 0.929 | S. cerevisiae deletion strains, locus YOR290C, strain snf2, active compounds read low 1.02 | S. cerevisiae deletion strains, locus YOR316C, strain cot1, active compounds read low 0.983 | S. cerevisiae deletion strains, locus YPL051W, strain arl3, active compounds read low 1.04 | S. cerevisiae deletion strains, locus YPL055C, strain LGE1, active compounds read low 1.03 | S. cerevisiae deletion strains, locus YPL078C, strain atp4, active compounds read low 1.01 | S. cerevisiae deletion strains, locus YPL106C, strain sse1, active compounds read low 1.01 | S. cerevisiae deletion strains, locus YPL240C, strain hsp82, active compounds read low 0.986 | S. cerevisiae deletion strains, locus YPL241C, strain CIN2, active compounds read low 0.996 | S. cerevisiae deletion strains, locus YPL256C, strain CLN2, active compounds read low 0.992 | S. cerevisiae deletion strains, locus YPR119W, strain clb2, active compounds read low 0.997 | S. cerevisiae deletion strains, locus YPR141C, strain kar3, active compounds read low 0.987 | S. cerevisiae deletion strains, locus YPR163C, strain tif3, active compounds read low 0.983 | S. cerevisiae deletion strains, locus YPR167C, strain met16, active compounds read low 0.979 | S. cerevisiae deletion strains, strain wtn01, active compounds read low 0.999 | S. cerevisiae strains, strain wild type, active compounds read low 0.989
